High-throughput results as filed in PubChem BioAssay.
This is a sample that favours compounds with a hit; in the whole collection about 3.3% have one here.
PfGluPho inh – PfG6PD (Plasmodium falciparum) enzyme inhibition; PfGluPho enzyme, NADPH resazurin-diaphorase fluorescence; inhibition, % at 20 µM; 0.78% of 350,000 active;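 active = inhibition reaching at least a set limit at 20 µM in the primary screen, cut at about 59% in these data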
MBD2 DNA inh – blocks human MBD2 binding to methylated DNA; Q9UBB5; TR-FRET, MBD2 binding to methylated oligonucleotide; inhibition, % at 4.4 µM; 0.31% of 370,000 active; AID 686964; in the data active = inhibition above about 13%
PRMT1 FP inh – blocks human protein arginine methyltransferase 1; AID 652257; recombinant PRMT1, activity-based probe fluorescence polarization; 1.3% of 370,000 active; inhibition, % at 2.79 µM; Q99873;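 active = inhibition above about 21% made by adding two undisclosed values, limit read from the data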
Target sequence (Q99873 whole entry, looked up): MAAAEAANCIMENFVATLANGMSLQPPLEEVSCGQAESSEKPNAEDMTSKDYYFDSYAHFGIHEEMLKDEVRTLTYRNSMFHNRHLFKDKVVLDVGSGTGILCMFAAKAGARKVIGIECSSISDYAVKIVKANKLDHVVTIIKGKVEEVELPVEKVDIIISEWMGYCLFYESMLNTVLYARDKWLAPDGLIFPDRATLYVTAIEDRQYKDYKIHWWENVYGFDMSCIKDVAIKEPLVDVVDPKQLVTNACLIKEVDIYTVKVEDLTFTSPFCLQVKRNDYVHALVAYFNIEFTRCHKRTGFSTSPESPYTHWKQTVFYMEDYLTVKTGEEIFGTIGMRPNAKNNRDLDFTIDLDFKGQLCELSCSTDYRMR
UHRF1 binding – UHRF1 methyl-DNA binding inhibition. Q96T88. UHRF1 binding to methylated oligo, TR-FRET. inhibition, % at 4.4 µM. 0.75% of 370,000 active. AID 687016; in the data active = inhibition above about 21%;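 note: UHRF1 SRA domain binding a hemimethylated CpG hairpin DNA probe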
M18AAP inhibitor – blocks P. falciparum M18 aspartyl aminopeptidase | 1.2% of 290,000 active | recombinant PfM18AAP, H-Glu-NHMec fluorogenic cleavage | inhibition, % at 7.35 µM | AID 1822;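 active = inhibition above the campaign mean inhibition over all tested compounds plus 3 SD, cut at about 28% in these data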
Numbers stand for hits.

Results for CCC(C)NC(=O)[C@@H]1CSC2c3ccccc3C(=O)N21 (stereo partly drawn) ?
PfGluPho inh: inactive; MBD2 DNA inh: inactive; PRMT1 FP inh: 21; UHRF1 binding: inactive; M18AAP inhibitor: inactive

Results for CC(C(=O)NCC1CCCCC1)N1CCN(S(=O)(=O)c2cccs2)CC1 (stereo not drawn) ?
PfGluPho inh: inactive; MBD2 DNA inh: inactive; PRMT1 FP inh: inactive; UHRF1 binding: inactive

Results for CC1=N/C(=C/c2ccco2)C(=O)O1 ?
PfGluPho inh: inactive; MBD2 DNA inh: inactive; PRMT1 FP inh: inactive; UHRF1 binding: inactive; M18AAP inhibitor: inactive

How did CN(C)C1(CN=Cc2cc(Cl)cc([N+](=O)[O-])c2O)CCCCC1 do in these assays?
PfGluPho inh: inactive; MBD2 DNA inh: inactive; PRMT1 FP inh: inactive; UHRF1 binding: inactive; M18AAP inhibitor: 29.7

What do the screens show for `O=C(CCNC(=O)c1ccccc1Cl)NNC(=O)c1ccccc1O`?
PfGluPho inh: inactive; MBD2 DNA inh: inactive; PRMT1 FP inh: inactive; UHRF1 binding: 34

What do the screens show for `CCCCCc1nnc(NC(=O)c2ccc3nc[nH]c3c2)s1`?
PfGluPho inh: inactive; MBD2 DNA inh: inactive; PRMT1 FP inh: inactive; UHRF1 binding: 57

Results for CCc1ccccc1N1CCN(S(=O)(=O)c2cc(OC)ccc2OC)CC1 ?
PfGluPho inh: inactive; MBD2 DNA inh: inactive; PRMT1 FP inh: inactive; UHRF1 binding: inactive; M18AAP inhibitor: inactive

What do the screens show for `O=C1NN(c2ccc(Cl)cc2)C(=O)/C1=C\c1ccc(-c2cccc(C(=O)O)c2)o1`?
PfGluPho inh: inactive; MBD2 DNA inh: inactive; PRMT1 FP inh: inactive; UHRF1 binding: 28.0; M18AAP inhibitor: inactive

What do the screens show for `CCN(CC)C(=O)c1ccc2c(c1)NC(=O)C(C)(C)O2`?
MBD2 DNA inh: inactive; PRMT1 FP inh: inactive; UHRF1 binding: inactive

What do the screens show for `O=C1CN(C(=O)C2CCCC2)CCN1`?
PfGluPho inh: inactive; MBD2 DNA inh: inactive; PRMT1 FP inh: inactive; UHRF1 binding: 63.3; M18AAP inhibitor: inactive

How did CC(C)(C)OC(=O)N1CCC[C@H]1C(=O)NCC1CCC(C(=O)O)CC1 (stereo partly drawn) do in these assays?
PfGluPho inh: inactive; MBD2 DNA inh: inactive; PRMT1 FP inh: inactive; UHRF1 binding: inactive; M18AAP inhibitor: inactive

How did Nc1ccc(C#Cc2ccc3c(=O)c4ccccc4oc3c2)cc1 do in these assays?
PfGluPho inh: inactive; MBD2 DNA inh: inactive; PRMT1 FP inh: inactive; UHRF1 binding: 23; M18AAP inhibitor: inactive

Results for CC1CCN(C(=S)c2cn(Cc3cccc(F)c3)c3ccccc23)CC1 ?
PfGluPho inh: inactive; MBD2 DNA inh: inactive; PRMT1 FP inh: inactive; UHRF1 binding: 29; M18AAP inhibitor: inactive

How did N#Cc1cccc(NC(=O)OCCCN2CCC3(CCCCC3)C2=O)c1 do in these assays?
MBD2 DNA inh: inactive; PRMT1 FP inh: inactive; UHRF1 binding: inactive

What do the screens show for `COc1ccccc1NC(=O)N(C)C[C@H]1OCc2cn(nn2)CCCC(=O)N([C@H](C)CO)C[C@@H]1C`?
MBD2 DNA inh: inactive; PRMT1 FP inh: inactive; UHRF1 binding: inactive

What do the screens show for `Cc1ccc(N2C(=O)N(CC(=O)Nc3cccc(Cl)c3)C(=O)C2C)cc1` (stereo not drawn)?
PfGluPho inh: inactive; MBD2 DNA inh: inactive; PRMT1 FP inh: inactive; UHRF1 binding: inactive

How did CC1CCc2c(sc(N)c2C(N)=O)C1 (stereo not drawn) do in these assays?
PfGluPho inh: inactive; MBD2 DNA inh: inactive; PRMT1 FP inh: inactive; UHRF1 binding: inactive; M18AAP inhibitor: 29

How did CC(C)CNC(=O)OCc1cn(Cc2cccc(C(F)(F)F)c2)nn1 do in these assays?
MBD2 DNA inh: inactive; PRMT1 FP inh: inactive; UHRF1 binding: inactive

How did CCOc1ccc2c(O)csc2c1 do in these assays?
PfGluPho inh: inactive; MBD2 DNA inh: inactive; PRMT1 FP inh: 41.1; UHRF1 binding: inactive; M18AAP inhibitor: inactive

What do the screens show for `Cc1cc(N2CCN(C(=O)OC(C)(C)C)C[C@H]2C)ccc1N1C[C@@H](C)O[C@@H](C)C1`?
MBD2 DNA inh: inactive; PRMT1 FP inh: inactive; UHRF1 binding: inactive

What do the screens show for `CCCC1Cc2c(sc(N)c2C#N)CO1` (stereo not drawn)?
PfGluPho inh: inactive; MBD2 DNA inh: inactive; PRMT1 FP inh: inactive; UHRF1 binding: inactive; M18AAP inhibitor: inactive

What do the screens show for `Cc1ccc(C)c(S(=O)(=O)N2CCN(C(=O)c3ccccn3)CC2)c1`?
PfGluPho inh: inactive; MBD2 DNA inh: inactive; PRMT1 FP inh: inactive; UHRF1 binding: inactive

Results for CCc1ccccc1NC(=O)CN1C(=O)c2ccccc2S1(=O)=O ?
PfGluPho inh: inactive; MBD2 DNA inh: inactive; PRMT1 FP inh: inactive; UHRF1 binding: inactive; M18AAP inhibitor: inactive

What do the screens show for `COC(=O)C1=C(C)N(C)C(=NCc2cc(OC)c(OC)c(OC)c2)NC1c1cccc(F)c1` (stereo not drawn)?
MBD2 DNA inh: inactive; PRMT1 FP inh: inactive; UHRF1 binding: inactive

Results for CCOc1ccc(/C=N/n2cc(-c3ccccc3)[nH]c2=S)cc1 ?
PfGluPho inh: inactive; MBD2 DNA inh: inactive; PRMT1 FP inh: inactive; UHRF1 binding: inactive; M18AAP inhibitor: 54

Results for COCC#Cc1cnc2c(c1)C(=O)N([C@@H](C)CO)C[C@H](C)[C@H](CN(C)C(=O)c1ccc3c(c1)OCO3)O2 ?
MBD2 DNA inh: inactive; PRMT1 FP inh: inactive; UHRF1 binding: inactive

How did CC(C)CC(C(=O)O)N1C(=O)C2C3CC(C2C1=O)C1C(c2ccccc2)c2sc(=O)[nH]c2SC31 (stereo not drawn) do in these assays?
PfGluPho inh: inactive; MBD2 DNA inh: inactive; PRMT1 FP inh: inactive; UHRF1 binding: inactive; M18AAP inhibitor: inactive

How did COc1cccc(CC(=O)OCC(=O)NC2(C#N)CCCCC2)c1 do in these assays?
PfGluPho inh: inactive; MBD2 DNA inh: inactive; PRMT1 FP inh: inactive; UHRF1 binding: 45.8

How did O=C1CN(C(=O)CNCc2ccc(Cl)cc2)c2ccccc2N1 do in these assays?
PfGluPho inh: inactive; MBD2 DNA inh: inactive; PRMT1 FP inh: inactive; UHRF1 binding: 62; M18AAP inhibitor: inactive

How did Cc1ccc(S(=O)(=O)NNC(=O)c2cccc(O)c2)cc1 do in these assays?
PfGluPho inh: inactive; MBD2 DNA inh: inactive; PRMT1 FP inh: inactive; UHRF1 binding: inactive; M18AAP inhibitor: 30

What do the screens show for `Nc1nncn1C(=O)c1c(Cl)cccc1Cl`?
PfGluPho inh: inactive; MBD2 DNA inh: inactive; PRMT1 FP inh: inactive; UHRF1 binding: inactive; M18AAP inhibitor: inactive

Results for C#CCNC(=O)C[C@H]1C[C@@]2(C(=O)OC)C(=C[C@H](C(C)(C)C)O[C@@H]2C)N(CCc2ccc(OC)c(OC)c2)C1=O ?
MBD2 DNA inh: inactive; PRMT1 FP inh: inactive; UHRF1 binding: inactive

Results for Cc1ccc(N2C(=O)c3ccccc3C2Nc2ccc(S(=O)(=O)N3CCCCC3)cc2)nc1 (stereo not drawn) ?
PfGluPho inh: inactive; MBD2 DNA inh: inactive; PRMT1 FP inh: inactive; UHRF1 binding: 77.3; M18AAP inhibitor: inactive

Results for O=[N+]([O-])c1ccc(C2CC(c3ccccc3)=Nc3ccccc3S2)cc1 (stereo not drawn) ?
PfGluPho inh: inactive; MBD2 DNA inh: inactive; PRMT1 FP inh: 79; UHRF1 binding: inactive; M18AAP inhibitor: 32

Results for CC(OC(=O)C1=NN(c2ccccc2)C(=O)CC1)C(=O)NC1CCCCC1C (stereo not drawn) ?
PfGluPho inh: inactive; MBD2 DNA inh: inactive; PRMT1 FP inh: inactive; UHRF1 binding: 48

What do the screens show for `O=C(Nn1c(O)c(C=C2N=c3ccccc3=N2)sc1=S)c1ccc(Cl)cc1`?
PfGluPho inh: inactive; MBD2 DNA inh: inactive; PRMT1 FP inh: inactive; UHRF1 binding: inactive; M18AAP inhibitor: inactive
